From PubChem BioAssay (EPA / NIEHS)
Records with an inconclusive call do not appear. The source made the active and inactive calls. Rule for the calls: active = hit-call score of the fitted dose curve at least 0.9, where 1 is the maximum; inconclusive = response in the unintended direction; inactive = score below 0.9.

Legend:
[1] = ATG_M_32_XSP1: Attagene TRANS-FACTORIAL Multi-Species (XSP1) HepG2 Assay for M32 Transcription Factor (Internal Marker) (AID 2283799)
In short: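 Reporter transcripts from the M32 internal-control unit measured by RT-PCR, FAM labelling, HpaI digestion and capillary electrophoresis after 24 h compound exposure of transfected HepG2, 3 nM 6-alpha-fluorotestosterone included; DMSO baseline, positive-direction fit.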

[2] = biological target: mouse Peroxisome Proliferator-activated Receptor gamma (PPARg), Pparg (gene 19016) (UniProt P37238); experiment: ATG_mPPARg_XSP1: Attagene TRANS-FACTORIAL Multi-Species (XSP1) HepG2 Assay for mouse Peroxisome Proliferator-activated Receptor gamma (PPARg) (AID 2283802)
In short: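 Readout is reporter mRNA induction, measured by RT-PCR with 6-FAM labelling, HpaI digestion and capillary electrophoresis, 24 h post-dose relative to DMSO. Transient multi-reporter transfection of human HepG2 with mouse PPARg–GAL4 fusion; 3 nM 6-alpha-fluorotestosterone included.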

[3] = biological target: Nuclear receptor subfamily 1 group I member 2 (Mus musculus) (UniProt O54915); experiment: ATG_mPXR_XSP1: Attagene TRANS-FACTORIAL Multi-Species (XSP1) HepG2 Assay for mouse Pregnane X Receptor (PXR) (AID 2283803)
In short: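 Transiently transfected HepG2 cells expressing a receptor-Gal4 chimera drive a GAL4-UAS reporter; 3 nM 6-alpha-fluorotestosterone included. Reporter mRNA read 24 h post-dose by RT-PCR and capillary electrophoresis; gain of signal relative to DMSO.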

[4] = biological target: frog Thyroid hormone Receptor alpha (TRa), thra-a (gene 397942) (UniProt P15204); experiment: ATG_frTRa_XSP1: Attagene TRANS-FACTORIAL Multi-Species (XSP1) HepG2 Assay for frog Thyroid hormone Receptor alpha (TRa) (AID 2283804)
Procedure: (§1) ATG_XSP1_multi-species_TRANS is a cell-based, multiplexed assay created by modifying the existing Attagene TRANS-FACTORIAL system to include a panel of nuclear receptors from some or all the following species: human (Homo sapiens), mouse (Mus musculus), frog (Xenopus laevis), zebrafish (Danio rerio), chicken (Gallus gallus), and turtle (Chrysemys picta). The ECOTOX-FACTORIAL format uses HepG2, a human liver cell line, with measurements taken at 24 hours after chemical dosing in a 24-well plate. Xsp1 included 3 nM 6-alpha-fluorotestosterone to partially stimulate the androgen receptor.ATG_frTRa_XSP1 is one of 29 assay components measured or calculated from the ATG_XSP1_multi-species_TRANS assay. It is designed to make measurements of mRNA induction, a form of inducible reporter, as detected with fluorescence intensity signals by Reverse transcription polymerase chain reaction (RT-PCR) and Capillary electrophoresis technology.The assay endpoint ATG_frTRa_XSP1 was analyzed in the positive analysis fitting direction relative to DMSO as the negative control and baseline of activity. Using a type of inducible reporter, measures of mRNA for gain-of-signal activity can be used to understand the reporter gene at the transcription factor-level as they relate to the gene TR. Furthermore, this assay endpoint can be referred to as a primary readout, because this assay has produced multiple assay endpoints where this one serves a reporter gene function. To generalize the intended target to other relatable targets, this assay endpoint is annotated to the nuclear receptor intended target family, where the subfamily is non-steroidal.
(§2) Human liver HepG2 cells are transiently transfected with multiple reporter transcription units (MRTUs) in 6-well plates using FuGene 6 reagent (Roche; 3 ml FuGene/1 mg DNA). The MRTU constructs are regulated by a cis-regulating element (promoter). […] A major difference between the CIS and TRANS system is that in CIS activities of endogenous TFs are measured, whereas the TRANS assay evaluates changes in activities of exogenous, chimeric NR-Gal4 proteins. […] At the end of 24 hour incubation, total RNA was isolated using TriZol reagent (Invitrogen). The isolated RNA is then reverse-transcribed using oligo(dT) primer and Mo-MLV reverse transcriptase (Invitrogen) with DNAse I (Ambion) treatment for 30 min. […] The fragments were purified using Qiaquick PCR columns (Qiagen), analyzed on an ABI 3130xL genetic analyzer (Applied Biosystems) with peak positions identified by using a set of X-rhodamine (ROX)-labeled MapMarker1000 molecular weight standards (BioVentures). […]

[5] = biological target: human Thyroid hormone Receptor alpha (TRa), THRA (gene 7067) (UniProt P10827); experiment: ATG_hTRa_XSP1: Attagene TRANS-FACTORIAL Multi-Species (XSP1) HepG2 Assay for human Thyroid hormone Receptor alpha (TRa) (AID 2283805)
In short: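 Reporter transcripts from the human TRa-Gal4 TRANS unit quantified by RT-PCR, fluorescent labeling and capillary electrophoresis after 24 hours of chemical exposure in transfected HepG2 cells; medium contains 3 nM 6-alpha-fluorotestosterone. Positive direction fit against DMSO.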

[6] = test system: turtle Thyroid Hormone Receptor, alpha (TRa), gene 101949057; experiment: ATG_trTRa_XSP1: Attagene TRANS-FACTORIAL Multi-Species (XSP1) HepG2 Assay for turtle Thyroid Hormone Receptor, alpha (TRa) (AID 2283806)
Procedure: as §1, with “receptor.ATG_trTRa_XSP1” for “receptor.ATG_frTRa_XSP1”, “ATG_trTRa_XSP1” for “ATG_frTRa_XSP1”
Human liver HepG2 cells are transiently transfected with multiple reporter transcription units (MRTUs) in 6-well plates using FuGene 6 reagent (Roche; 3 ml FuGene/1 mg DNA). The MRTU constructs are regulated by a cis-regulating element (promoter). […] A major difference between the CIS and TRANS system is that in CIS activities of endogenous TFs are measured, whereas the TRANS assay evaluates changes in activities of exogenous, chimeric NR-Gal4 proteins. […] At the end of 24 hour incubation, total RNA was isolated using TriZol reagent (Invitrogen). The isolated RNA is then reverse-transcribed using oligo(dT) primer and Mo-MLV reverse transcriptase (Invitrogen) with DNAse I (Ambion) treatment for 30 min. The one-tenth of the produced cDNA was amplified by PCR using Taq DNA polymerase (Invitrogen) and two reporter sequence-specific primers. The PCR products were fluorescently labeled by primer extension with 6-arboxyfluorescein (6-FAM) 5'-labeled reporter sequence-specific primer (2 min at 95 C, 20 s at 68 C and 10 min at 72 C) and these products were digested with 5U of HpaI (New England Biolabs) for 2h at 37 C. The fragments were purified using Qiaquick PCR columns (Qiagen), analyzed on an ABI 3130xL genetic analyzer (Applied Biosystems) with peak positions identified by using a set of X-rhodamine (ROX)-labeled MapMarker1000 molecular weight standards (BioVentures). The raw capillary electrophoresis data was processed using Attagraph software (Attagene).

[7] = biological target: zebrafish Thyroid Hormone Receptor alpha (TRa), thraa (gene 30670) (UniProt Q98867); experiment: ATG_zfTRa_XSP1: Attagene TRANS-FACTORIAL Multi-Species (XSP1) HepG2 Assay for zebrafish Thyroid Hormone Receptor alpha (TRa) (AID 2283807)
In short: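 Reporter transcripts driven by a chimeric zebrafish TRa–Gal4 protein were measured by RT-PCR with fluorescent labelling and capillary electrophoresis. These came from transiently transfected HepG2 cells after 24 h chemical exposure, with 3 nM 6-alpha-fluorotestosterone added; baseline was DMSO.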

[8] = ATG_M_19_XSP1: Attagene TRANS-FACTORIAL Multi-Species (XSP1) HepG2 Assay for M19 Transcription Factor (Internal Marker) (AID 2283798)
In short: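 Readout is reporter mRNA induction quantified via RT-PCR, 6-FAM labeling, HpaI digestion and capillary electrophoresis, fitted in the positive direction versus DMSO baseline. Transfected HepG2 cells exposed 24 h, medium including 3 nM 6-alpha-fluorotestosterone.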

[9] = biological target: Peroxisome proliferator-activated receptor gamma (Homo sapiens) (UniProt P37231); experiment: ATG_hPPARg_XSP1: Attagene TRANS-FACTORIAL Multi-Species (XSP1) HepG2 Assay for human Peroxisome Proliferator-activated Receptor gamma (PPARg) (AID 2283800)
Procedure: as §1, with “receptor.ATG_hPPARg_XSP1” for “receptor.ATG_frTRa_XSP1”, “ATG_hPPARg_XSP1” for “ATG_frTRa_XSP1”, “Using a type of inducible reporter, measures of mRNA for gain-of-signal activity can be used to understand the reporter gene at the transcription factor-level as they relate to the gene TR.” left out, “To generalize the intended target to other relatable targets, this assay endpoint is annotated to the nuclear receptor intended target family, where the subfamily is non-steroidal.” left out
Human liver HepG2 cells are transiently transfected with multiple reporter transcription units (MRTUs) in 6-well plates using FuGene 6 reagent (Roche; 3 ml FuGene/1 mg DNA). […] A major difference between the CIS and TRANS system is that in CIS activities of endogenous TFs are measured, whereas the TRANS assay evaluates changes in activities of exogenous, chimeric NR-Gal4 proteins. […] The fragments were purified using Qiaquick PCR columns (Qiagen), analyzed on an ABI 3130xL genetic analyzer (Applied Biosystems) with peak positions identified by using a set of X-rhodamine (ROX)-labeled MapMarker1000 molecular weight standards (BioVentures). […]

[10] = test system: zebrafish Peroxisome Proliferator-activated Receptor gamma (PPARg), gene 557037; experiment: ATG_zfPPARg_XSP1: Attagene TRANS-FACTORIAL Multi-Species (XSP1) HepG2 Assay for zebrafish Peroxisome Proliferator-activated Receptor gamma (PPARg) (AID 2283801)
Procedure: as §1, with “receptor.ATG_zfPPARg_XSP1” for “receptor.ATG_frTRa_XSP1”, “ATG_zfPPARg_XSP1” for “ATG_frTRa_XSP1”, “PPARg.” for “TR.”
as §2

Sequence of zebrafish Thyroid Hormone Receptor alpha (TRa), thraa (gene 30670) (Q98867 whole entry, looked up, the tested form may be a part): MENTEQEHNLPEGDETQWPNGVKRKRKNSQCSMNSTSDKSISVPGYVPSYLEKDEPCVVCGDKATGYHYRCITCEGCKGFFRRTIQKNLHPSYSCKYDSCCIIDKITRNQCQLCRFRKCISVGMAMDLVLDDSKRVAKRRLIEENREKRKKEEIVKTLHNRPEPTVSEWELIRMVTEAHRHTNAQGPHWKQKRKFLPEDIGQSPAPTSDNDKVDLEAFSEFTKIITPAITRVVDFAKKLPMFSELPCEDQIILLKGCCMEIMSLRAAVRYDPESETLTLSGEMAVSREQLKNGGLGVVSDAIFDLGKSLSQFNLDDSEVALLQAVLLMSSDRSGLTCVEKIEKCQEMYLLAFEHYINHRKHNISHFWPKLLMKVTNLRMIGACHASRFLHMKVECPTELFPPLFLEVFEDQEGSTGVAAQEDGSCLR
Sequence of human Thyroid hormone Receptor alpha (TRa), THRA (gene 7067) (P10827 whole entry, looked up, the tested form may be a part): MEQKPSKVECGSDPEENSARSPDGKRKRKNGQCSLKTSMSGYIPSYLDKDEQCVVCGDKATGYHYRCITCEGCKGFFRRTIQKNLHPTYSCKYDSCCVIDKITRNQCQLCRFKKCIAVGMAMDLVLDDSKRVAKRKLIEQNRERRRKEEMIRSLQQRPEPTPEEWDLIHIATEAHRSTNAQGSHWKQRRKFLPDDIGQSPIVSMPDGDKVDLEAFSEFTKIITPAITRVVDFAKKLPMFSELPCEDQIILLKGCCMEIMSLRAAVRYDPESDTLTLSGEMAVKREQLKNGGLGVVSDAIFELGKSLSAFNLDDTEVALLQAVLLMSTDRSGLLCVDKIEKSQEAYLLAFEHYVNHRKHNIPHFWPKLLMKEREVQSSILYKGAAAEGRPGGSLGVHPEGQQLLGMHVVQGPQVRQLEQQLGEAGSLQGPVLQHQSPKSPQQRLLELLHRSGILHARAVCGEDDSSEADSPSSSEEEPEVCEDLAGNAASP
Sequence of Nuclear receptor subfamily 1 group I member 2 (Mus musculus) (O54915 whole entry, looked up, the tested form may be a part): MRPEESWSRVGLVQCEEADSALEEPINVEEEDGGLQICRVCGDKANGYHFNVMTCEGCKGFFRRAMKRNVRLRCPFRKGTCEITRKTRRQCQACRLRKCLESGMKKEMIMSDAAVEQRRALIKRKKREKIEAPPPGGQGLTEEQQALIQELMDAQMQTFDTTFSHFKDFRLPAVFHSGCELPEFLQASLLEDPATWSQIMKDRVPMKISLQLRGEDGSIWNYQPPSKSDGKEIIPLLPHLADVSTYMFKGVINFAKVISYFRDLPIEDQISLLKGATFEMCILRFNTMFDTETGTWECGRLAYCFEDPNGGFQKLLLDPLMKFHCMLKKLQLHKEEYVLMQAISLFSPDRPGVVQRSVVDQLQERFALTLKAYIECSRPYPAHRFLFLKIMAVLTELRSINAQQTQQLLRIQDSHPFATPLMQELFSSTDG
Sequence of mouse Peroxisome Proliferator-activated Receptor gamma (PPARg), Pparg (gene 19016) (P37238 whole entry, looked up, the tested form may be a part): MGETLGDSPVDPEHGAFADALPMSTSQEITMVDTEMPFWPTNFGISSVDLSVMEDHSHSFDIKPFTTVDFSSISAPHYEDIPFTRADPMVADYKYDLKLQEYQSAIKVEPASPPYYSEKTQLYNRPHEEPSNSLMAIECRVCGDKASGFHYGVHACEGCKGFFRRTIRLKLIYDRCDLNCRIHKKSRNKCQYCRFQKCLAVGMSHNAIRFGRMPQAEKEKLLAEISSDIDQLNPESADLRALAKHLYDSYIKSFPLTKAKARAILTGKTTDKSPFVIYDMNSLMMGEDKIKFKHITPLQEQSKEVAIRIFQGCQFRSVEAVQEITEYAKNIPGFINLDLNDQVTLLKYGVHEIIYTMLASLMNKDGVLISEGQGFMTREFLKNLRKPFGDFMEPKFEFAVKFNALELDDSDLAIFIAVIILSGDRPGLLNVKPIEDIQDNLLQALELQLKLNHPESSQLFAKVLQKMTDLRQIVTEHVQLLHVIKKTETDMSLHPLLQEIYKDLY
Sequence of Peroxisome proliferator-activated receptor gamma (Homo sapiens) (P37231 whole entry, looked up): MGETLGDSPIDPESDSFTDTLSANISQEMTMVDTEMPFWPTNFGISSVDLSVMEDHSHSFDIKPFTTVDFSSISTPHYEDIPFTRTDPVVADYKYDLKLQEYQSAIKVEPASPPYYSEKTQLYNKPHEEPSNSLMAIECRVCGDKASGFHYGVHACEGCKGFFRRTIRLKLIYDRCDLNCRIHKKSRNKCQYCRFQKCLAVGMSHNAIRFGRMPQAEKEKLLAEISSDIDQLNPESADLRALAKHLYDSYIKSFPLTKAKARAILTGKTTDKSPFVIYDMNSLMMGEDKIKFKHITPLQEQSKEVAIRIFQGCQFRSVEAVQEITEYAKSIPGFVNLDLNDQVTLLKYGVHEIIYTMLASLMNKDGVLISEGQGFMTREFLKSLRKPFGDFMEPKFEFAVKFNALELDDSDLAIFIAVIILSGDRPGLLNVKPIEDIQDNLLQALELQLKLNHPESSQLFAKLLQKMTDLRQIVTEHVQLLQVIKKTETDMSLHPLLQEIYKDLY
Sequence of frog Thyroid hormone Receptor alpha (TRa), thra-a (gene 397942) (P15204 whole entry, looked up): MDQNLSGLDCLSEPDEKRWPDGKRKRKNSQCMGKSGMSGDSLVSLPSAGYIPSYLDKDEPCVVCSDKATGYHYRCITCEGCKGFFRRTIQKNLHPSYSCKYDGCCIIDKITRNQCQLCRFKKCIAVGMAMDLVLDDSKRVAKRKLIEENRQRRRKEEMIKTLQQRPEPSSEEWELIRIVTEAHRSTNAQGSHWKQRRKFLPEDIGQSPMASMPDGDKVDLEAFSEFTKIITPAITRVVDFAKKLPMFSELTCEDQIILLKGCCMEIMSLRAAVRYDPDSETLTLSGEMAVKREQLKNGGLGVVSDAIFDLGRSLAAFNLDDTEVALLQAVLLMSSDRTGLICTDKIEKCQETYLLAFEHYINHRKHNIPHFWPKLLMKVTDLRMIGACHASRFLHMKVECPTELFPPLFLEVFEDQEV

Structure (SMILES) | outcome [1] | AC50 [2] | outcome [3] | outcome [4] | outcome [5] | outcome [6] | outcome [7] | outcome [8] | outcome [9] | AC50 [3] | outcome [10] | outcome [2]
Oc1ccc(C(c2ccc(O)cc2)(C(F)(F)F)C(F)(F)F)cc1 | inactive | 33.4 µM (active) | inactive | inactive | inactive | inactive | inactive | – | – | – | – | –
Clc1ccc(C(c2ccccc2Cl)C(Cl)(Cl)Cl)cc1 (stereo not drawn) | inactive | – | – | – | inactive | inactive | inactive | inactive | inactive | 2.03 µM (active) | – | –
CC(C)(c1ccccc1)c1ccc(O)cc1 | inactive | – | inactive | – | inactive | inactive | inactive | inactive | inactive | – | inactive | inactive
